# Experimental data: PubChem BioAssay (NCATS)
# Inconclusive results are not listed. Active and inactive are the calls of the source. Calls follow the shape of the dose curve; as a rule, active = well fitted curve in the direction sought with a large enough effect; inconclusive = small, poorly fitted or top-dose-only effect, or another doubt; inactive = no such curve, though single readings can be large; an effect the other way counts as inactive or inconclusive.
# Assays:
# [1] = qHTS of pediatric cancer cell lines to identify multiple opportunities for drug repurposing: Primary screen for MG 63 (6-TG R) cells (AID 1347105); also: nearly all actives have a fitted effect of over 50% in size; also: potency is read from the fitted curve at half-maximal effect; as to activity change, negative = cytotoxic: % is scaled to controls: 0 for no effect and ±100 for the full control effect
# In short: (§1)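 Luminescence from CellTiter-Glo served as readout of metabolically active cells after 48 h compound exposure. Titrations: MIPE 11-point, from 0.78 nM; NPC 8-point, from 0.59 nM (final). Concentration-response curves came straight from the primary screen.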
# [2] = qHTS of pediatric cancer cell lines to identify multiple opportunities for drug repurposing: Primary screen for control Hh wild type fibroblast cells (AID 1347106);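 also: % is scaled to controls: 0 for no effect and ±100 for the full control effect; a drop in luminescence marks cytotoxicity and a rise apparent proliferation; nearly all actives have a fitted effect of over 55% in size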
# In short: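 Viability after 48 h compound treatment at 37C, 500-1,000 cells/well, read as ATP luminescence with CellTiter-Glo. Primary screens used 11-point (MIPE, 0.78 nM-46 µM) or 8-point (NPC, 0.59 nM-46 µM) final concentrations; follow-up screens used 11-point dilutions.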
# [3] = qHTS of pediatric cancer cell lines to identify multiple opportunities for drug repurposing: Primary screen for Rh41 cells (AID 1347108); also: nearly all actives have a fitted effect of over 70% in size; also: potency is read from the fitted curve at half-maximal effect;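 as to activity change, negative = cytotoxic: luminescence drop marks cytotoxic hits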
# In short: as §1
# [4] = qHTS of pediatric cancer cell lines to identify multiple opportunities for drug repurposing: Primary screen for RD cells (AID 1347104); also: nearly all actives have a fitted effect of over 55% in size; also: potency is read from the fitted curve at half-maximal effect;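 as to activity change, negative = cytotoxic: plate controls were DMSO for no effect and bortezomib for full effect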
# In short: as §1
# [5] = qHTS of pediatric cancer cell lines to identify multiple opportunities for drug repurposing: Primary screen for Rh30 cells (AID 1347107); also: nearly all actives have a fitted effect of over 75% in size; also: potency is read from the fitted curve at half-maximal effect; as to activity change, negative = cytotoxic: % is scaled to controls: 0 for no effect and ±100 for the full control effect
# In short: (§2)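 Cells (500-1,000/well) rested 5 h, then received compounds for 48 h; metabolically active cells were measured by CellTiter-Glo luminescence. Final concentrations spanned up to 46 µM (MIPE, 11-point) or 0.59 nM-46 µM (NPC, 8-point) in primary screens, 11-point in follow-ups.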
# [6] = qHTS of pediatric cancer cell lines to identify multiple opportunities for drug repurposing: Confirmatory screen for NB1643 cells (AID 1347109); also: nearly all actives have a fitted effect of over 45% in size; also: potency is read from the fitted curve at half-maximal effect;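 as to activity change, negative = cytotoxic: plate controls were DMSO for no effect and bortezomib for full effect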
# In short: as §2
# [7] = qHTS of pediatric cancer cell lines to identify multiple opportunities for drug repurposing: Confirmatory screen for A673 cells (AID 1347110);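 also: potency is read from the fitted curve at half-maximal effect; cells exposed to compound for 48 h before the viability read; nearly all actives have a fitted effect of over 65% in size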
# In short: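 A673 cells at 500-1,000 cells/well were dosed 5 h after plating, in dilution series up to 46 uM final; primary runs used 8 or 11 points and confirmatory runs used 11 points. Viability was read by CellTiter-Glo luminescence after 48 h, against DMSO and 2.3 uM bortezomib controls.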
# [8] = qHTS of pediatric cancer cell lines to identify multiple opportunities for drug repurposing: Confirmatory screen for SK-N-MC cells (AID 1347111);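 also: potency is read from the fitted curve at half-maximal effect; cells exposed to compound for 48 h before the readout; nearly all actives have a fitted effect of over 70% in size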
# In short: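 Seed 500-1,000 cells/well; rest 5 h at 37 degrees C. Pin-transfer compounds, 11-point titration. Incubate 48 h. Add CellTiter-Glo, 15 min RT, read luminescence.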
# [9] = qHTS of pediatric cancer cell lines to identify multiple opportunities for drug repurposing: Confirmatory screen for BT-12 cells (AID 1347112); also: nearly all actives have a fitted effect of over 55% in size; also: potency is read from the fitted curve at half-maximal effect; as to activity change, negative = cytotoxic: % is scaled to controls: 0 for no effect and ±100 for the full control effect
# In short: as §2
# [10] = qHTS of pediatric cancer cell lines to identify multiple opportunities for drug repurposing: Confirmatory screen for LAN-5 cells (AID 1347113); also: nearly all actives have a fitted effect of over 65% in size; also: potency is read from the fitted curve at half-maximal effect
# In short: as §2
# [11] = qHTS of pediatric cancer cell lines to identify multiple opportunities for drug repurposing: Confirmatory screen for DAOY cells (AID 1347114); also: nearly all actives have a fitted effect of over 65% in size; also: potency is read from the fitted curve at half-maximal effect
# In short: (§3)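 Viability measured as metabolically active cells via CellTiter-Glo luminescence following 48 hours of compound exposure, 11-point dilutions in confirmatory testing. 500-1,000 cells/well plated 5 hours before dosing; controls were DMSO and 2.3 µM bortezomib.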
# [12] = qHTS of pediatric cancer cell lines to identify multiple opportunities for drug repurposing: Confirmatory screen for NB-EBc1 cells (AID 1347115);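 also: cells exposed to compound for 48 h before the viability read; nearly all actives have a fitted effect of over 45% in size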; also: potency is read from the fitted curve at half-maximal effect; as to activity change, negative = cytotoxic: % is scaled to controls: 0 for no effect and ±100 for the full control effect
# In short: as §2
# [13] = qHTS of pediatric cancer cell lines to identify multiple opportunities for drug repurposing: Confirmatory screen for BT-37 cells (AID 1347117); conditions: BT-37 pediatric cancer cells, viability; activity change, negative = cytotoxic: at 45.9 µM (top of the series); also: nearly all actives have a fitted effect of over 55% in size; also: potency is read from the fitted curve at half-maximal effect;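 as to activity change, negative = cytotoxic: plate controls were DMSO for no effect and bortezomib for full effect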
# In short: as §2
# [14] = qHTS of pediatric cancer cell lines to identify multiple opportunities for drug repurposing: Confirmatory screen for MG 63 (6-TG R) cells (AID 1347119); also: nearly all actives have a fitted effect of over 55% in size; also: potency is read from the fitted curve at half-maximal effect
# In short: as §2
# [15] = qHTS of pediatric cancer cell lines to identify multiple opportunities for drug repurposing: Confirmatory screen for control Hh wild type fibroblast cells (AID 1347121);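 also: plate controls were DMSO for no effect and bortezomib for full effect; nearly all actives have a fitted effect of over 70% in size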
# In short: as §2
# [16] = qHTS of pediatric cancer cell lines to identify multiple opportunities for drug repurposing: Confirmatory screen for U-2 OS cells (AID 1347122); also: potency is read from the fitted curve at half-maximal effect; nearly all actives have a fitted effect of over 65% in size
# In short: as §2
# [17] = qHTS of pediatric cancer cell lines to identify multiple opportunities for drug repurposing: Primary screen for OHS-50 cells (AID 1347103); also: potency is read from the fitted curve at half-maximal effect; nearly all actives have a fitted effect of over 40% in size
# In short: as §2
# [18] = qHTS of pediatric cancer cell lines to identify multiple opportunities for drug repurposing: Confirmatory screen for TC32 cells (AID 1347118)
# In short: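 Luminescent CellTiter-Glo read-out of metabolically active TC32 cells after 48 h compound exposure. Primary: MIPE 11-point, 0.78 nM–46 µM; NPC 8-point, 0.59 nM–46 µM. Confirmatory: 11-point dilutions.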
# [19] = qHTS of pediatric cancer cell lines to identify multiple opportunities for drug repurposing: Confirmatory screen for SJ-GBM2 cells (AID 1347116); also: nearly all actives have a fitted effect of over 60% in size; also: potency is read from the fitted curve at half-maximal effect;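 as to activity change, negative = cytotoxic: plate controls were DMSO for no effect and bortezomib for full effect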
# In short: as §3
smiles,measurement,setting,value
CC(C)[C@H](CO)Nc1nc(Nc2cccc(Cl)c2)c2ncn(C(C)C)c2n1,Potency,[1],2.96 µM (active)
same,Potency,[2],inactive
same,Potency,[3],11.8 µM (active)
c1ccc2c(Oc3nc(Nc4ccc(N5CCOCC5)cc4)c4ncn(C5CCCCC5)c4n3)cccc2c1,Potency,[4],inactive
same,Potency,[1],inactive
same,Potency,[2],inactive
same,Potency,[5],inactive
same,Potency,[3],inactive
CS[C@H]1SC[C@@H]2C(=O)N(C)[C@H](C(C)C)C(=O)OC[C@H](NC(=O)c3cnc4ccccc4n3)C(=O)N[C@H](C)C(=O)N(C)[C@@H]1C(=O)N(C)[C@H](C(C)C)C(=O)OC[C@H](NC(=O)c1cnc3ccccc3n1)C(=O)N[C@H](C)C(=O)N2C,Potency,[4],0.003 µM (active)
same,Potency,[1],0.0187 µM (active)
same,Potency,[5],inactive
same,Potency,[6],inactive
same,Potency,[7],0.0059 µM (active)
same,Potency,[8],13.1 µM (active)
same,Potency,[9],0.0093 µM (active)
same,Potency,[10],inactive
same,Potency,[11],0.0147 µM (active)
same,Potency,[12],inactive
same,"activity change, negative = cytotoxic",[13],1.7% (active)
same,Potency,[14],inactive
same,Potency,[15],inactive
same,Potency,[16],0.0208 µM (active)
COc1cc(C(C)C)c(Oc2cnc(NC(CO)CO)nc2N)cc1I,Potency,[2],inactive
same,Potency,[5],inactive
O=c1[nH]c(=O)n([C@H]2C[C@@H](O)[C@@H](CO)O2)cc1F,Potency,[4],16.6 µM (active)
same,Potency,[1],18.7 µM (active)
same,Potency,[5],2.35 µM (active)
same,Potency,[3],1.48 µM (active)
C#Cc1cccc(Nc2ncnc3cc(OCCOC)c(OCCO)cc23)c1,Potency,[17],3.85 µM (active)
same,Potency,[3],7.43 µM (active)
COc1cc(N2CCC(C(N)=O)CC2)ccc1Nc1nc(N)c(Cl)c(Nc2ccccc2S(=O)(=O)C(C)C)n1,Potency,[17],0.0611 µM (active)
same,Potency,[3],0.59 µM (active)
O=C(O)CCCCC(CCSCc1ccccc1)SCc1ccccc1 (stereo not given),Potency,[4],33.2 µM (active)
same,Potency,[2],inactive
CC(=O)OC[C@@H]1O[C@@H](n2ccc(=O)[nH]c2=O)[C@H](OC(C)=O)[C@H]1OC(C)=O,Potency,[4],inactive
same,Potency,[1],inactive
same,Potency,[2],inactive
CC(N[C@H]1CCCC[C@H]1NC(=O)c1ccc(Cl)cc1)c1cccc2ccccc12 (stereo not given in full),Potency,[4],2.64 µM (active)
same,Potency,[2],inactive
same,Potency,[6],20.8 µM (active)
same,Potency,[7],16.5 µM (active)
same,Potency,[8],2.61 µM (active)
same,Potency,[10],14.7 µM (active)
same,Potency,[13],23.3 µM (active)
same,Potency,[18],5.85 µM (active)
same,Potency,[14],23.3 µM (active)
COc1ccc2c(c1OC)C(=O)OC2[C@H]1c2c(cc3c(c2OC)OCO3)CCN1C (stereo not given in full),Potency,[4],0.372 µM (active)
same,Potency,[3],0.469 µM (active)
same,Potency,[6],inactive
same,Potency,[9],inactive
same,Potency,[10],inactive
same,Potency,[12],inactive
same,Potency,[13],inactive
same,Potency,[15],inactive
CC1=C(C(=O)Nc2cc3cn[nH]c3cc2F)C(c2ccc(Cl)cc2F)N=C(c2ccnc(Cl)c2)N1 (stereo not given),Potency,[4],inactive
same,Potency,[2],inactive
same,Potency,[5],inactive
CCOc1cc2ncc(C#N)c(Nc3ccc(OCc4ccccn4)c(Cl)c3)c2cc1NC(=O)C=CCN(C)C,Potency,[4],0.418 µM (active)
same,Potency,[7],10.4 µM (active)
same,Potency,[8],10.4 µM (active)
CC(C=CC1=C(C)CCCC1(C)C)=CC=CC(C)=CC(=O)Nc1ccc(O)cc1,Potency,[4],34 µM (active)
same,Potency,[1],27 µM (active)
same,Potency,[5],42.9 µM (active)
same,Potency,[3],7.62 µM (active)
same,Potency,[7],0.38 µM (active)
same,Potency,[8],2.4 µM (active)
same,Potency,[9],24 µM (active)
same,Potency,[10],6.03 µM (active)
same,Potency,[11],33.9 µM (active)
same,Potency,[12],13.5 µM (active)
same,Potency,[19],2.4 µM (active)
same,Potency,[13],38 µM (active)
same,Potency,[18],2.14 µM (active)
same,Potency,[14],42.7 µM (active)
same,Potency,[16],12 µM (active)
CC(=O)ON=C1C(c2c(O)[nH]c3cc(Br)ccc23)=Nc2ccccc21,Potency,[4],6.62 µM (active)
same,Potency,[2],inactive
same,Potency,[3],2.96 µM (active)
same,Potency,[7],7.37 µM (active)
same,Potency,[8],8.27 µM (active)
same,Potency,[9],18.5 µM (active)
same,Potency,[10],14.7 µM (active)
same,Potency,[12],16.5 µM (active)
same,Potency,[13],16.5 µM (active)
same,Potency,[18],16.5 µM (active)
same,Potency,[14],18.5 µM (active)
same,Potency,[15],inactive
CC[C@]12C=CCN3CC[C@@]4(c5cc([C@@]6(C(=O)OC)C[C@H]7C[C@@H](C(C)(F)F)CN(Cc8c6[nH]c6ccccc86)C7)c(OC)cc5N(C)[C@H]4[C@@](O)(C(=O)OC)[C@H]1OC(C)=O)[C@@H]32,Potency,[4],0.0059 µM (active)
same,Potency,[6],inactive
same,Potency,[7],0.522 µM (active)
same,Potency,[8],9.27 µM (active)
same,Potency,[9],inactive
same,Potency,[10],inactive
same,Potency,[11],inactive
same,Potency,[12],inactive
same,Potency,[19],inactive
same,Potency,[13],inactive
same,Potency,[18],9.27 µM (active)
same,Potency,[14],inactive
same,Potency,[15],inactive
